Data reported in PubChem BioAssay AID588726 (The Scripps Research Institute Molecular Screening Center, 2011).
Screen size: about 360,000 compounds; about 8,200 (2.3%) were called active. The full list was thinned out, with actives kept by preference. Unmarked numbers belong to inactive results. Rule as the data show it: active = inhibition above about 27%; inactive = the rest.

molecular target: Fructose-bisphosphate aldolase (Mycobacterium tuberculosis (strain ATCC 25618 / H37Rv)) (UniProt P9WQA3); assay: M. tuberculosis aldolase activity blockers – biochemical, fluorescence, strain H37Rv, primary screen (AID 588726);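 also: 0% = vehicle and 100% = reference inhibitor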; details: purified M. tuberculosis FBA, fluorescence read-out, at 1 µM, hits give high values
Sequence (P9WQA3 whole entry, looked up): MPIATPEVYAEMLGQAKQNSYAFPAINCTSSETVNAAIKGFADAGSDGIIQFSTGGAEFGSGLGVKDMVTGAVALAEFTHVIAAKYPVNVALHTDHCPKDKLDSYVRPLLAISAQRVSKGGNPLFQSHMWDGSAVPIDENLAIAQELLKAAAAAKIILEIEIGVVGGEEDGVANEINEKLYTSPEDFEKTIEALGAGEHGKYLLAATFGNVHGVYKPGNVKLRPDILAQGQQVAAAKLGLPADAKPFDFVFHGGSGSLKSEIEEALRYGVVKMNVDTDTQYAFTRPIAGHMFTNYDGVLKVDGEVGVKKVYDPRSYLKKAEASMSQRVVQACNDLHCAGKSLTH

Q: How did the inhibition turn out when `c1ccc(CSc2ncnc3c2sc2nc(N4CCOCC4)c4c(c23)CCCC4)cc1` was run?
A: 3.1%

Q: With `CC(=O)C(C)n1cnc2scc(-c3ccc(C)cc3)c2c1=O` (stereo not drawn) as the molecule, how does the inhibition read?
A: -0.72%

Q: With `CC(=O)N1CCOc2ccc(S(=O)(=O)N3CCC(C(=O)Nc4ccccc4F)CC3)cc21` as the molecule, how does the inhibition read?
A: 3.64%

Q: `c1ccc(-c2cc(N3CCCCC3)c3ccccc3n2)cc1` was tested. Which inhibition did it give?
A: 0.14%

Q: `CCc1nc2ccccc2c(C(=O)OC2CCCCC2=O)c1C` (stereo not drawn) was tested. Which inhibition did it give?
A: 0.09%

Q: How did the inhibition turn out when `CCOC(=O)Cc1csc(SCc2cc(=O)oc3cc(O)ccc23)n1` was run?
A: 2.87%

Q: How did the inhibition turn out when `CCSc1ccccc1C(=O)NCc1ccc(OC)cc1` was run?
A: -3.44%

Q: With `COc1ccc(-n2c(SCC(=O)Nc3ccc4c(c3)OCO4)nnc2C(C)N2CCCCC2)cc1` (stereo not drawn) as the molecule, how does the inhibition read?
A: 0.95%

Q: How did the inhibition turn out when `CC1(C)Cc2c(C#N)c(SCc3nc4ccccc4[nH]3)nc(N3CCOCC3)c2CO1` was run?
A: 29.3% (active)

Q: Which inhibition does the source give for `Cc1noc(C)c1-c1ccc2ncnc(NC(C)c3ccco3)c2c1` (stereo not drawn) here?
A: 8.84%

Q: Which inhibition does the source give for `Cc1nc2nc(C)c(NS(=O)(=O)c3ccc(C(C)(C)C)cc3)c(=O)n2[nH]1` here?
A: 1.79%

Q: Which inhibition does the source give for `Cc1ccc2nc(-c3ccccc3)c(CC3CCCCC3)n2c1` here?
A: 3.26%

Q: Which inhibition does the source give for `CCOC(=O)c1c(S(=O)(=O)Nc2ccc(CN3CCC(C)CC3)cc2)c(C)n(C)c1C` here?
A: 1.42%

Q: `COc1ccc2nc(-c3ccccn3)ccc2c1` was tested. Which inhibition did it give?
A: 77.3% (active)

Q: `CCN1C(=O)CS/C1=N\c1nccs1` was tested. Which inhibition did it give?
A: -3.46%

Q: For `Cc1nc(-c2ccccc2)sc1-c1nnc(C2CC2)o1`, which inhibition is on record?
A: 18.1%

Q: How did the inhibition turn out when `COc1ccc(C=C(C#N)C#N)c(CSc2ccccn2)c1` was run?
A: 1.22%

Q: With `COC(=O)c1cc(-c2cccs2)nc2ccccc12` as the molecule, how does the inhibition read?
A: 31.1% (active)

Q: With `COC(=O)c1noc(C)c1-c1ccnn1C(=O)c1ccc(Cl)cc1` as the molecule, how does the inhibition read?
A: 29.4% (active)

Q: With `Cc1ccccc1C(=O)NCCN=C1NS(=O)(=O)c2ccccc21` as the molecule, how does the inhibition read?
A: 0.52%

Q: With `COc1ccc(CNC(=O)C[C@H]2C[C@H](C(=O)N3CCOCC3)[C@@]3(C)c4[nH]c5cc(CCC(=O)N(C)C)ccc5c4CCN3C2=O)cc1OC` as the molecule, how does the inhibition read?
A: -3.63%

Q: Which inhibition does the source give for `COc1ccc(CN(C)C(=O)c2cc(-c3ccc(C)cc3C)nc3ccccc23)c(OC)c1OC` here?
A: -0.53%

Q: For `COc1ccc2c(C)cc(SCC(=O)NCC3CCCO3)nc2c1` (stereo not drawn), which inhibition is on record?
A: 4.79%

Q: `COc1ccc(CCNC(=O)CSc2nc(C)nc3c2oc2ccccc23)cc1OC` was tested. Which inhibition did it give?
A: 0.84%

Q: `Cc1c(C)c2ccc(OCC(=O)N3CCC(C(=O)O)CC3)c(C)c2oc1=O` was tested. Which inhibition did it give?
A: 119% (active)

Q: With `O=[N+]([O-])c1ccc2c(c1)C(N1CCOCC1)/C(=C/C1(O)CCCCC1)O2` (stereo not drawn) as the molecule, how does the inhibition read?
A: -4.67%

Q: `COc1cccc2cc(S(=O)(=O)c3ccc(C)cc3)/c(=N/NS(=O)(=O)c3ccc(C)cc3)oc12` was tested. Which inhibition did it give?
A: -1.11%

Q: For `CCn1ncc(C2=NOC(C(=O)N3CCN(c4ccccc4)CC3)C2)c1C` (stereo not drawn), which inhibition is on record?
A: 0.67%

Q: Which inhibition does the source give for `O=C(CCN1C(=O)[C@@H]2Cc3ccccc3CN2C1=O)NCCc1ccccc1` here?
A: -6.76%

Q: How did the inhibition turn out when `O=C(COC(=O)c1ccc(S(=O)(=O)N2CCCCCC2)cc1)Nc1ccccc1C(F)(F)F` was run?
A: 4.5%

Q: With `Cc1ccccc1CSc1nnc(Cn2c(=O)sc3ccccc32)n1C` as the molecule, how does the inhibition read?
A: 3.39%

Q: For `O=C(Cc1ccccc1Cl)N1CCN(c2ccccn2)CC1`, which inhibition is on record?
A: 10.2%

Q: For `Cc1cc(C)c2c(n1)sc1c(=O)n(-c3ccccc3)c(=O)[nH]c12`, which inhibition is on record?
A: 38.8% (active)

Q: `CC1CCN(S(=O)(=O)c2ccc3c(ccn3CC(=O)O)c2)CC1` was tested. Which inhibition did it give?
A: -0.33%

Q: `COc1ccc(CNC(=O)CN(C(=O)c2csnn2)c2cnc3ccccc3c2)cc1` was tested. Which inhibition did it give?
A: 3.6%

Q: `COc1ccc(C(=O)CN2C(=O)NC3(CCc4ccccc43)C2=O)c(OC)c1` (stereo not drawn) was tested. Which inhibition did it give?
A: 1.92%

Q: For `O=C(CSc1ncccn1)N1CCCC1`, which inhibition is on record?
A: 1.75%

Q: How did the inhibition turn out when `CC(=O)Nc1cc2ccc(OC(C)=O)cc2oc1=O` was run?
A: 179% (active)

Q: For `Cn1c(CCNS(=O)(=O)c2ccc(F)cc2)nnc1SCc1cccnc1`, which inhibition is on record?
A: -0.16%

Q: Which inhibition does the source give for `CCOc1ccc(C(=O)Nc2c3c(nn2-c2ccccc2)CS(=O)(=O)C3)cc1` here?
A: 0.76%

Q: Which inhibition does the source give for `O=C(CNC(=O)OCc1ccccc1)NC1CCCCNC1=O` (stereo not drawn) here?
A: 0.55%

Q: For `CCCCOc1ccc(-c2nnc(-c3ccco3)o2)cc1`, which inhibition is on record?
A: 46.1% (active)

Q: With `COC(=O)c1ccccc1NC(=O)CN(Cc1ccccc1)S(C)(=O)=O` as the molecule, how does the inhibition read?
A: 5.21%

Q: Which inhibition does the source give for `O=C(COC(=O)/C=C/c1ccc(Cl)cc1)NC1CCS(=O)(=O)C1` (stereo not drawn) here?
A: -2.05%

Q: For `O=C(NN1C(=O)C2C3C=CC(C3)C2C1=O)c1ccco1` (stereo not drawn), which inhibition is on record?
A: 8.04%

Q: With `CCCCN(CCCC)CCC(O)c1cc2c(Cl)cc(Cl)cc2c2cc(C(F)(F)F)ccc12` (stereo not drawn) as the molecule, how does the inhibition read?
A: -0.59%

Q: `COc1ccc(-c2ccc(CCC(=O)O)n2-c2ccc(O)cc2)cc1` was tested. Which inhibition did it give?
A: -1.15%

Q: For `CC(C(=O)N1CCN(c2ccccc2F)CC1)c1ccc([N+](=O)[O-])cc1` (stereo not drawn), which inhibition is on record?
A: -0.87%

Q: For `COc1ccc(-c2cc3nc(NCCOc4ccccc4)ccn3n2)cc1`, which inhibition is on record?
A: 9.7%

Q: Which inhibition does the source give for `COc1ccc(N(CC(=O)Nc2ccc(F)c(F)c2)S(=O)(=O)c2c(C)[nH]c(=O)[nH]c2=O)cc1` here?
A: 0.84%

Q: `CCCNc1ncnc2sc(C)c(C)c12` was tested. Which inhibition did it give?
A: 2.22%

Q: `CCC1CCCCN1C(=O)CSc1nc2c(c(=O)n1C)SC(C)C2` (stereo not drawn) was tested. Which inhibition did it give?
A: -1.89%

Q: With `NC(=O)CSc1nnc(-c2cccc(S(=O)(=O)N3CCOCC3)c2)o1` as the molecule, how does the inhibition read?
A: -1.59%

Q: For `Cc1cccc(NC(=O)c2ccc(S(=O)(=O)N(C)CC3CCCO3)cc2)c1C` (stereo not drawn), which inhibition is on record?
A: -3.44%

Q: `Cc1ccc2c(C(=O)CN3CCCC3)c(C)[nH]c2c1` was tested. Which inhibition did it give?
A: -0.06%

Q: How did the inhibition turn out when `O=C(CN1CCN(S(=O)(=O)c2ccc(Cl)s2)CC1)N1CCCCC1` was run?
A: 5.01%

Q: With `COc1ccc(-c2cc3ccc(OCc4nn[nH]n4)cc3oc2=O)cc1` as the molecule, how does the inhibition read?
A: 734% [above what the read-out allows, likely interference] (active)

Q: With `CC(=O)NC1=NC(=O)CS1` as the molecule, how does the inhibition read?
A: 3.59%

Q: Which inhibition does the source give for `CC(=O)Oc1ccc2c(C)c(CC(C)O)c(=O)oc2c1` (stereo not drawn) here?
A: 797% [above what the read-out allows, likely interference] (active)

Q: Which inhibition does the source give for `COc1ccc(C(=O)OCC(=O)NC(=O)CCSc2ccccc2)cc1` here?
A: -0.72%

Q: With `CCN(CC)CCCNC(=O)c1cc2c(=O)[nH]c3ccc(C)cc3c2s1` as the molecule, how does the inhibition read?
A: 99.9% (active)

Q: For `Cn1c(=O)c(Sc2ccc(Cl)cc2)c(O)c2ccccc21`, which inhibition is on record?
A: 2%

Q: Which inhibition does the source give for `CC(C)NS(=O)(=O)c1ccc(CCC(=O)N2CCOCC2)cc1` here?
A: 0.26%

Q: With `CCN(c1cccc(C)c1)S(=O)(=O)c1ccc(-c2coc(C)n2)cc1` as the molecule, how does the inhibition read?
A: 3.59%

Q: Which inhibition does the source give for `Cc1[nH]n(-c2ccccc2)c(=O)c1CCOC(=O)c1ccc(C(F)(F)F)cc1` here?
A: -0.48%

Q: For `CCCCCn1c(SCCC(C)C)nc2c1c(=O)[nH]c(=O)n2C`, which inhibition is on record?
A: -1.96%

Q: `CC(=O)Nc1ccc(-c2cn3cccnc3n2)cc1` was tested. Which inhibition did it give?
A: 566% [above what the read-out allows, likely interference] (active)

Q: For `Cc1c(C(=O)CN2CCOCC2)[nH]c2ccccc12`, which inhibition is on record?
A: -0.51%

Q: `CCOC(=O)c1oc2c(CN3CCN(C)CC3)c(O)ccc2c(=O)c1-c1ccc(Br)cc1` was tested. Which inhibition did it give?
A: -0.95%

Q: How did the inhibition turn out when `COc1cc2nc(N3CCN(C(=O)[C@@H]4CCCO4)CC3)nc(N)c2cc1OC` was run?
A: 95.4% (active)

Q: How did the inhibition turn out when `CCCCn1c(N)c(N(CC(C)C)C(=O)c2cnc(C)cn2)c(=O)[nH]c1=O` was run?
A: 0.47%

Q: Which inhibition does the source give for `CN(C)/C=N/c1cc(=O)n(C)c(=O)n1CC1CC1` here?
A: -0.52%

Q: Which inhibition does the source give for `CCN(CC)C(=O)Oc1ccc(Br)cc1C(=O)Nc1ccc(F)c(Cl)c1` here?
A: -6.9%

Q: How did the inhibition turn out when `O=c1[nH]c(-c2ccccc2)c(-c2ccccc2)[nH]1` was run?
A: 133% (active)

Q: How did the inhibition turn out when `CCCCCCCCCCCCN1[C@@H](CC(C)=O)c2cc(F)cc(F)c2S1(=O)=O` was run?
A: -2.16%

Q: For `COc1ccc(CCNC(=O)C(=O)NCC2OCCN2S(=O)(=O)c2ccc(OC)c(C)c2)cc1` (stereo not drawn), which inhibition is on record?
A: -0.91%

Q: `O=C(COc1ccccc1Cl)N1N=C(c2cccs2)CC1c1ccco1` (stereo not drawn) was tested. Which inhibition did it give?
A: 7.49%

Q: Which inhibition does the source give for `CS(=O)(=O)Nc1cccc(C2=NN(C(=O)c3cccc(F)c3)C(c3cccs3)C2)c1` (stereo not drawn) here?
A: 5.49%

Q: Which inhibition does the source give for `Nc1cccc(-c2cc(-c3ccccc3)nc(-c3cccc(N)c3)n2)c1` here?
A: 16.1%

Q: With `O=S(=O)(c1cccc(-c2nnc(SC(F)F)n2-c2ccccc2)c1)N1CCCCC1` as the molecule, how does the inhibition read?
A: 5.7%

Q: How did the inhibition turn out when `N#Cc1ccccc1S(=O)(=O)N1CCN(Cc2c(O)ccc3ccccc23)CC1` was run?
A: 2.66%

Q: Which inhibition does the source give for `C=CCn1cc(C(=O)NCc2ccc(Cl)cc2)c(=O)c2cc(S(=O)(=O)N(CC)CC)ccc21` here?
A: 3.32%

Q: With `CC(=O)c1nn(-c2cccc(C(F)(F)F)c2)c(=O)[nH]c1=O` as the molecule, how does the inhibition read?
A: 2.77%

Q: Which inhibition does the source give for `CCOC(=O)c1sc(/N=C/Nc2nc(C)c(C(=O)OCC)s2)nc1C` here?
A: 2.19%

Q: `Cc1cccc(C)c1N1C(=O)CN(Cc2ccccc2)C1=S` was tested. Which inhibition did it give?
A: 3.51%

Q: How did the inhibition turn out when `COc1ccc(-c2nc(N)sc2C2(O)C(=O)Nc3c(Br)cc(F)cc32)cc1OC` (stereo not drawn) was run?
A: 5.75%

Q: Which inhibition does the source give for `COc1ccc(-c2oc3ncnc(NCCCO)c3c2-c2ccc(OC)cc2)cc1` here?
A: 58.3% (active)

Q: With `COc1cccc(N(C(=O)c2ccn[nH]2)C2(C(=O)Nc3c(C)cccc3C)CCCCC2)c1` as the molecule, how does the inhibition read?
A: -2.93%
